These results are taken from PubChem BioAssay (EPA / NIEHS).

Usually AC50 stands for the concentration at which the activity in the assay is half-maximal.

Several values for one entry are separate records, joined by “and”; a condition that tells them apart may be missing. Equal entries are not always repeated. Records with an inconclusive call do not appear. More than one record can exist for a structure, and the calls need not agree. Activity calls are given as the source filed them. The calls were made as follows: active = hit-call score of the fitted dose curve at least 0.9, where 1 is the maximum; inconclusive = response in the unintended direction; inactive = score below 0.9.

For assay [1], the system named is rat CYP3A1, gene 25642. Description: NVS_ADME_rCYP3A1: NovaScreen (NVS) CYP450-related Enzyme Activity (ADME) Assay for rat CYP3A1 (AID 2283126). Summed up:
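Cell-free recombinant CYP assay with fluorescent substrate, read 0.5 h after dosing. Screened at 10 uM in duplicate, hits at up to 20 uM in concentration-response; loss of signal versus acetonitrile baseline.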

The target in assay [2] is rat CYP3A2, Cyp3a2 (gene 266682) (UniProt P05183). Description: NVS_ADME_rCYP3A2: NovaScreen (NVS) CYP450-related Enzyme Activity (ADME) Assay for rat CYP3A2 (AID 2283128). Put shortly:
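Cell-free rat CYP3A2 enzyme assay with fluorescent substrate, read 0.5 h after dosing. Primary duplicate screen at 10 uM; actives run in concentration-response up to 20 uM, relative to acetonitrile baseline.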

The target in assay [3] is human AKT serine/threonine Kinase 2 (AKT2), AKT2 (gene 208) (UniProt P31751). Description: NVS_ENZ_hAKT2: NovaScreen (NVS) Enzymatic Assay for human AKT serine/threonine Kinase 2 (AKT2) (AID 2283141). Put shortly:
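Cell-free fluorescence/electrophoretic mobility shift readout of recombinant human AKT2 activity, 1 h after chemical dosing. Duplicate primary screen at 25 uM, then singleton concentration-response up to 50 uM; loss of signal versus DMSO baseline.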

Assay [4] deals with Histone deacetylase 3 (Homo sapiens) (UniProt O15379). Description: NVS_ENZ_hHDAC3: NovaScreen (NVS) Enzymatic Assay for human Histone Deacetylase 3 (HDAC3) (AID 2283163). Summed up: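 Recombinant human HDAC3 with fluorescent substrate, 1 h after dosing; product separated from substrate by electrophoretic mobility shift and read by fluorescence. Primary screen at 25 uM in duplicate; actives (e.g. ≥30% inhibition) retested in concentration-response up to 50 uM.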

The target in assay [5] is human Ephrin type-A Receptor 1 (EphA1), EPHA1 (gene 2041) (UniProt P21709). Description: NVS_ENZ_hEphA1: NovaScreen (NVS) Enzymatic Assay for human Ephrin type-A Receptor 1 (EphA1) (AID 2283158).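 Also: activity is signal loss versus DMSO meaning EphA1 kinase inhibition.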 Put shortly:
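Recombinant kinase, fluorescent substrate, mobility-shift separation, fluorescence read at 1 h. Single-point duplicates at 25 uM; hits (e.g., ≥30% inhibition) run singleton concentration-response, max 50 uM. DMSO = negative control/baseline.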

Assay [6] has as its target human Beta-secretase (BACE), BACE1 (gene 23621) (UniProt P56817). Description: NVS_ENZ_hBACE: NovaScreen (NVS) Enzymatic Assay for human Beta-secretase (BACE) (AID 2283140).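 Also: hits are inhibitors that reduce fluorescent substrate signal versus DMSO.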 Summed up:
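Cell-free fluorescence-intensity assay of recombinant BACE1 expressed in SF9 cells, read 1 hour after dosing. Loss of signal indicates reduced protease activity, fitted relative to DMSO negative control. Primary screen at 25 uM in duplicate; actives followed in concentration series.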

Assay [7] deals with human AKT serine/threonine Kinase 1 (AKT1), AKT1 (gene 207) (UniProt P31749). Description: NVS_ENZ_hAKT1: NovaScreen (NVS) Enzymatic Assay for human AKT serine/threonine Kinase 1 (AKT1) (AID 2283138). Put shortly: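 Cell-free recombinant enzyme with substrate; activity read by fluorescence intensity after electrophoretic mobility shift separating substrate from product, 1 h after dosing. Single-concentration duplicates at 25 uM, then singleton concentration-response up to 50 uM; loss of signal versus DMSO.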

Assay [8] addresses CDK2 (gene 1017) (UniProt P24941). Description: NVS_ENZ_hCDK2: NovaScreen (NVS) Enzymatic Assay for human Cyclin-Cependent Kinase 2 (CDK2) (AID 2283144). Summed up:
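Cell-free recombinant human CDK2 with fluorescent substrate, product separated by electrophoretic mobility shift; 1 hr read. Primary screen at 25 uM in duplicate, actives retested in concentration-response up to 50 uM; loss of signal versus DMSO.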

The target in assay [9] is human Casein Kinase 1-delta (CK1D), CSNK1D (gene 1453) (UniProt P48730). Description: NVS_ENZ_hCK1D: NovaScreen (NVS) Enzymatic Assay for human Casein Kinase 1-delta (CK1D) (AID 2283148). Summed up:
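Recombinant human CK1-delta, cell-free; fluorescent substrate with electrophoretic mobility-shift separation of product, read 1 h after dosing. Single 25 uM duplicate screen, then concentration-response up to 50 uM; loss of signal vs DMSO.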

For assay [10], the target named is human Colony Stimulating Factor 1 Receptor (CSF1R), CSF1R (gene 1436) (UniProt P07333). Description: NVS_ENZ_hCSF1R: NovaScreen (NVS) Enzymatic Assay for human Colony Stimulating Factor 1 Receptor (CSF1R) (AID 2283150). Put shortly:
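Cell-free recombinant human CSF1R kinase with fluorescent substrate, product separated by electrophoretic mobility shift; read 1 h after dosing. Primary screen at 25 uM in duplicate, actives then in concentration-response up to 50 uM, relative to DMSO.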

In assay [11] the target is human Dual Specificity Protein Phosphatase 3 (DUSP3), DUSP3 (gene 1845) (UniProt P51452). Description: NVS_ENZ_hDUSP3: NovaScreen (NVS) Enzymatic Assay for human Dual Specificity Protein Phosphatase 3 (DUSP3) (AID 2283152).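 Also: phosphatase activity of recombinant human DUSP3 on a fluorogenic substrate without cells.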 Put shortly:
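Cell-free assay with recombinant human DUSP3 and fluorogenic substrate, read by fluorescence intensity. Primary screen ran duplicate at 25 uM; actives followed up in concentration series; loss of signal versus DMSO scored.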

For assay [12], the target named is human FYN Proto-Oncogene, Src family Tyrosine Kinase (Fyn), FYN (gene 2534) (UniProt P06241). Description: NVS_ENZ_hFyn: NovaScreen (NVS) Enzymatic Assay for human FYN Proto-Oncogene, Src family Tyrosine Kinase (Fyn) (AID 2283161). Summed up:
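Recombinant enzyme with fluorescent substrate, product separated by electrophoretic mobility shift; read 1 h after dosing. Duplicate 25 uM single-point screen, actives retested in concentration series; loss of signal vs DMSO.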

For assay [13], the target named is human Insulin Receptor (InsR), INSR (gene 3643) (UniProt P06213). Description: NVS_ENZ_hInsR: NovaScreen (NVS) Enzymatic Assay for human Insulin Receptor (InsR) (AID 2283168). Put shortly:
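Fluorescent substrate phosphorylation by recombinant kinase, product resolved by electrophoretic mobility shift, read 1 h after dosing. Screened in duplicate at 25 uM; hits (e.g., 30% inhibition) run in concentration-response to 50 uM; DMSO as baseline.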

The target in assay [14] is human Janus Kinase 2 (Jak2), JAK2 (gene 3717) (UniProt O60674). Description: NVS_ENZ_hJak2: NovaScreen (NVS) Enzymatic Assay for human Janus Kinase 2 (Jak2) (AID 2283169). Put shortly: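 Cell-free recombinant human JAK2 enzyme activity assay, fluorescence/electrophoretic mobility shift read 1 h after dosing. Screened in duplicate at 25 uM, then concentration-response up to 50 uM; activity as signal loss relative to DMSO.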

The target in assay [15] is human Caspase 8 (CASP8), CASP8 (gene 841) (UniProt Q14790). Description: NVS_ENZ_hCASP8: NovaScreen (NVS) Enzymatic Assay for human Caspase 8 (CASP8) (AID 2283146). Put shortly:
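E. coli-expressed enzyme was used in a cell-free fluorogenic substrate assay read 1 h after dosing. Loss of signal was scored relative to DMSO, and the primary screen was run in duplicate at 25 uM.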

For assay [16], the target named is human Elastase, ELANE (gene 1991) (UniProt P08246). Description: NVS_ENZ_hElastase: NovaScreen (NVS) Enzymatic Assay for human Elastase (AID 2283153). Summed up:
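Cell-free elastase from human neutrophils, 1.5 h after dosing, activity read by absorbance. Primary screen in duplicate at 25 uM; hits (e.g., 30% inhibition) rerun in singleton concentration-response up to 50 uM, fitted versus DMSO.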

Assay [17] concerns the target human Esterase Plasma (ES), BCHE (gene 590) (UniProt P06276). Description: NVS_ENZ_hES: NovaScreen (NVS) Enzymatic Assay for human Esterase Plasma (ES) (AID 2283157). Summed up: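 Esterase from human plasma, cell-free, colorimetric absorbance read 0.25 h after dosing. Screened at 25 uM in duplicate, with threshold-passing chemicals run in concentration-response up to 50 uM; loss of signal fitted versus DMSO.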

Assay [18] addresses human Caspase 5 (CASP5), CASP5 (gene 838) (UniProt P51878). Description: NVS_ENZ_hCASP5: NovaScreen (NVS) Enzymatic Assay for human Caspase 5 (CASP5) (AID 2283137). Put shortly: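 Recombinant E. coli-expressed human caspase 5 in a cell-free enzyme assay; fluorescence intensity read 2 hours after chemical dosing. Single-concentration duplicate screen at 25 uM, then concentration-response up to 50 uM for hits; DMSO negative control.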

Assay [19] has as its target Glycogen synthase kinase-3 beta (Homo sapiens) (UniProt P49841). Description: NVS_ENZ_hGSK3b: NovaScreen (NVS) Enzymatic Assay for human Glycogen Synthase Kinase-3 beta (GSK3b) (AID 2283165). Put shortly: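 Recombinant enzyme with specific fluorescent substrate, 1 h, product separated by electrophoretic mobility shift. Primary duplicate screen at 25 uM; actives (e.g. 30% inhibition) followed in singleton concentration-response to 50 uM. Signal loss fitted versus DMSO.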

Assay [20] has as its target Caspase-3 (Homo sapiens) (UniProt P42574). Description: NVS_ENZ_hCASP3: NovaScreen (NVS) Enzymatic Assay for human Caspase 3 (CASP3) (AID 2283139). Summed up:
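Recombinant human caspase-3 from E. coli with a fluorogenic substrate, read by fluorescence 1 h after dosing. Primary screen in duplicate at 25 uM. Actives (for example ≥30% inhibition) rerun as concentration-response up to 50 uM.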

Sequence of human AKT serine/threonine Kinase 1 (AKT1), AKT1 (gene 207) (P31749 whole entry, looked up): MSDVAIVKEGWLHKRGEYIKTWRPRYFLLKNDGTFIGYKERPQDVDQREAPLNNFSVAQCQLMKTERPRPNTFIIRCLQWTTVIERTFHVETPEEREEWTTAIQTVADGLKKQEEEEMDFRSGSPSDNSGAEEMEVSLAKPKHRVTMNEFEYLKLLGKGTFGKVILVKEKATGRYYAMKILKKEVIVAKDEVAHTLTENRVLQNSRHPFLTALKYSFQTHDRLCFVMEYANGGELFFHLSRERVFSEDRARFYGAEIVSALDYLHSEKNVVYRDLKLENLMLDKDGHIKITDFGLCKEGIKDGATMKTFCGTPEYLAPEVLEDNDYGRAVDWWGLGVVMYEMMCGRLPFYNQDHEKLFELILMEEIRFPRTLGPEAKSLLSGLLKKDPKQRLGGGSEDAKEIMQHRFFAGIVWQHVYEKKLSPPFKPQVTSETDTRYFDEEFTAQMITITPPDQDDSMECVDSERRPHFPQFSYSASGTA
Sequence of human Ephrin type-A Receptor 1 (EphA1), EPHA1 (gene 2041) (P21709 whole entry, looked up): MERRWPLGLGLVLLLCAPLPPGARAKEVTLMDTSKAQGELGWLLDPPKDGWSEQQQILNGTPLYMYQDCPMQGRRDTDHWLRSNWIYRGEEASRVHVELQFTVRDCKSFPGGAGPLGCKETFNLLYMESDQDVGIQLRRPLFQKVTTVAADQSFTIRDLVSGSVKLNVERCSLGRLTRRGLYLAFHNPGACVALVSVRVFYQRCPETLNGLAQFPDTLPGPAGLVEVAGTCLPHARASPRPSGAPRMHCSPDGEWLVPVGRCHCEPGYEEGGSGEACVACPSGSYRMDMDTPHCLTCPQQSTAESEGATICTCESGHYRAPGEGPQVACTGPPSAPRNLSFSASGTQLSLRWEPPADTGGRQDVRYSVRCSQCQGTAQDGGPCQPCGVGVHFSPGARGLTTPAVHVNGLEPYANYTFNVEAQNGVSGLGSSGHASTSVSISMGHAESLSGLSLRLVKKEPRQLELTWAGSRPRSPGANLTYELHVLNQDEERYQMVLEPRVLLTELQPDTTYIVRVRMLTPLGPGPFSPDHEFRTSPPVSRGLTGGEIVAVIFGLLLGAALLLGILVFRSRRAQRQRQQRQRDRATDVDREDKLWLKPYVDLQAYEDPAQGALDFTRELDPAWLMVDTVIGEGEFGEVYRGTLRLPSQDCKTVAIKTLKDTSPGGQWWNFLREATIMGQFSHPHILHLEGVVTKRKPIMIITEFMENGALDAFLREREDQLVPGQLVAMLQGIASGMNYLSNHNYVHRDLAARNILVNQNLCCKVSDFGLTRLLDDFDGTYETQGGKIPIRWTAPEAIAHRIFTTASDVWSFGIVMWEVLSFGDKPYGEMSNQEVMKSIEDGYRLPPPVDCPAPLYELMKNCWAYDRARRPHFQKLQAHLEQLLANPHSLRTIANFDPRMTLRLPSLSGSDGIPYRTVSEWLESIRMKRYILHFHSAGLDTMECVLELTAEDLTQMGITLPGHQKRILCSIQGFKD
Sequence of human Esterase Plasma (ES), BCHE (gene 590) (P06276 whole entry, looked up): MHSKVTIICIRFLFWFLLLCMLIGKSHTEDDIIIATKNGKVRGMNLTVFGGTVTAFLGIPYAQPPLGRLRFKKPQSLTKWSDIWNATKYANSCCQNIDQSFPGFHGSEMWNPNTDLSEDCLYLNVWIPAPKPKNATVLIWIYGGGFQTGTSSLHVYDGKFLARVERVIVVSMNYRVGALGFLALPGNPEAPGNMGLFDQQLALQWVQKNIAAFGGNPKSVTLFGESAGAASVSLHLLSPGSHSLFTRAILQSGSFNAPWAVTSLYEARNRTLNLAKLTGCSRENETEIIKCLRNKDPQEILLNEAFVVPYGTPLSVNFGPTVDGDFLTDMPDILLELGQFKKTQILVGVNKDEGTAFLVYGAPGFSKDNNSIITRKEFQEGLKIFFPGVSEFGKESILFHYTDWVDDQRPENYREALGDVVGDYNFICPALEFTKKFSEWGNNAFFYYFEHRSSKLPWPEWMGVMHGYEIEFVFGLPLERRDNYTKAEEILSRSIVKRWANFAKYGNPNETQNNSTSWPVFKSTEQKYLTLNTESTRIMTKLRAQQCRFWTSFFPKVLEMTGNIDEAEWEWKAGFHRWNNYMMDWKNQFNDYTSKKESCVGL
Sequence of rat CYP3A2, Cyp3a2 (gene 266682) (P05183 whole entry, looked up): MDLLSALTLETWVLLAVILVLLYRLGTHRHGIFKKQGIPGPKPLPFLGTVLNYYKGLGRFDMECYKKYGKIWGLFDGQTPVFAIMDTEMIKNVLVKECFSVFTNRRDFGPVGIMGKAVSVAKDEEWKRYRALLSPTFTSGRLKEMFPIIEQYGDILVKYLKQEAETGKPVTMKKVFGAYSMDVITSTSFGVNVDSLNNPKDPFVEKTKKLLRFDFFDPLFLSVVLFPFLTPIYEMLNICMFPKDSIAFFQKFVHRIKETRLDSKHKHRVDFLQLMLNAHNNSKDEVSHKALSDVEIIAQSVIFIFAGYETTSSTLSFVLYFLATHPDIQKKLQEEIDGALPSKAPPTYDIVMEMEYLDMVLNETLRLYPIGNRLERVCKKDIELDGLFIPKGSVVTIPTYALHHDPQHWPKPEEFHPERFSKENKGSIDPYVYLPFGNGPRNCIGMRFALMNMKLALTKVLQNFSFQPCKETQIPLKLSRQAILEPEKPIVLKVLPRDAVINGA
Sequence of human Caspase 5 (CASP5), CASP5 (gene 838) (P51878 whole entry, looked up): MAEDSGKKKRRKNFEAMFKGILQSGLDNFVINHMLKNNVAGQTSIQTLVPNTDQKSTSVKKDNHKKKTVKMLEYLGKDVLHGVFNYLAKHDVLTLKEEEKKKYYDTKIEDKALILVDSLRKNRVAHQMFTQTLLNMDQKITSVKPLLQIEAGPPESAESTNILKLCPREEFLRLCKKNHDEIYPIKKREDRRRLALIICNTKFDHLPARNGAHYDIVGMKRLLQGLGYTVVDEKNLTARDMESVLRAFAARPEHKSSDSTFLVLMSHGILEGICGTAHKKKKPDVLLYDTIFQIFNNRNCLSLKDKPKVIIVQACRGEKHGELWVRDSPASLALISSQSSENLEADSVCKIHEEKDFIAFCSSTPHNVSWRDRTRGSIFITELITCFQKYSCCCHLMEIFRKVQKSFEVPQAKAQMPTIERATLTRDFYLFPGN
Sequence of human Dual Specificity Protein Phosphatase 3 (DUSP3), DUSP3 (gene 1845) (P51452 whole entry, looked up): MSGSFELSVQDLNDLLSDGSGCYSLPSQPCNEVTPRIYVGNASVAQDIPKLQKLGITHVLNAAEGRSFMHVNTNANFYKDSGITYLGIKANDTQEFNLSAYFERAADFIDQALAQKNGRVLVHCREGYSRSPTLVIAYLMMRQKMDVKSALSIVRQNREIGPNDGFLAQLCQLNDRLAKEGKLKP
Sequence of human Beta-secretase (BACE), BACE1 (gene 23621) (P56817 whole entry, looked up): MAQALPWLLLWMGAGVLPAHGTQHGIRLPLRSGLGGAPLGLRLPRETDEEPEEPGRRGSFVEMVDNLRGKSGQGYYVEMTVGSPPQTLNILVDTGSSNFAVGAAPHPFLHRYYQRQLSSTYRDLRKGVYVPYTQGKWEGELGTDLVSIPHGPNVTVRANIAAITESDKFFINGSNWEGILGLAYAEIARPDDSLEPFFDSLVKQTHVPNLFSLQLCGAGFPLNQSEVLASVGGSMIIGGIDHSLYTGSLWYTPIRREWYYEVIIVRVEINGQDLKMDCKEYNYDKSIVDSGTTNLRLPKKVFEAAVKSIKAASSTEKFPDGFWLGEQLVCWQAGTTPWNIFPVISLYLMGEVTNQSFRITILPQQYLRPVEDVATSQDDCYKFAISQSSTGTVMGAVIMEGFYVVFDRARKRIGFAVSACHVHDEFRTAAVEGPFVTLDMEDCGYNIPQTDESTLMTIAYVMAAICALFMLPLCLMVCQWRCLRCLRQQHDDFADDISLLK
Sequence of human FYN Proto-Oncogene, Src family Tyrosine Kinase (Fyn), FYN (gene 2534) (P06241 whole entry, looked up): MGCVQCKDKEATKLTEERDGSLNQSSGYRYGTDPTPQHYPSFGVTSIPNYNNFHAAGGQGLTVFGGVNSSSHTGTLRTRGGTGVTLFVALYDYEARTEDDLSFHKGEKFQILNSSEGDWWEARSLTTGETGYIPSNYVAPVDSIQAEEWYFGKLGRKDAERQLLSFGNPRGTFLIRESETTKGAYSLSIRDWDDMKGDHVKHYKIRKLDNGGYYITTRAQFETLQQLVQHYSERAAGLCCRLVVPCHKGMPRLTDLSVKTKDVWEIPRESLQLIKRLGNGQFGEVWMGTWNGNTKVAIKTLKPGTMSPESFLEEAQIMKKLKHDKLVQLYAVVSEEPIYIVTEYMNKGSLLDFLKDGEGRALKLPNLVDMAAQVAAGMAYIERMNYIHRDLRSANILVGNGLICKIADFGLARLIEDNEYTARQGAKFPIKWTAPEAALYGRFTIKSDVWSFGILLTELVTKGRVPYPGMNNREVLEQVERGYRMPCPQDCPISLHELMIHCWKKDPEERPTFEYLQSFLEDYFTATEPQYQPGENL
Sequence of human Casein Kinase 1-delta (CK1D), CSNK1D (gene 1453) (P48730 whole entry, looked up): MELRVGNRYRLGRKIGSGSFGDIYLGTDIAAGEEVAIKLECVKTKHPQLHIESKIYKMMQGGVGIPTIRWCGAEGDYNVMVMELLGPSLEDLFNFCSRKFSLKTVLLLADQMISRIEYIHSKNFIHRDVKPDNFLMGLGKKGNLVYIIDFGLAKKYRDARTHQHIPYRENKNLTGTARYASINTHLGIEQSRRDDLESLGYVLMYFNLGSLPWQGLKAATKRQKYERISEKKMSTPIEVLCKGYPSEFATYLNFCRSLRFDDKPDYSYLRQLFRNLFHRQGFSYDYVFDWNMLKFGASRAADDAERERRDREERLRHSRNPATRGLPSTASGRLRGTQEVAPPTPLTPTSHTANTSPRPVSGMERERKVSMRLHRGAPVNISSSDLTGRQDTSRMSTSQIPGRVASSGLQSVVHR
Sequence of Caspase-3 (Homo sapiens) (P42574 whole entry, looked up): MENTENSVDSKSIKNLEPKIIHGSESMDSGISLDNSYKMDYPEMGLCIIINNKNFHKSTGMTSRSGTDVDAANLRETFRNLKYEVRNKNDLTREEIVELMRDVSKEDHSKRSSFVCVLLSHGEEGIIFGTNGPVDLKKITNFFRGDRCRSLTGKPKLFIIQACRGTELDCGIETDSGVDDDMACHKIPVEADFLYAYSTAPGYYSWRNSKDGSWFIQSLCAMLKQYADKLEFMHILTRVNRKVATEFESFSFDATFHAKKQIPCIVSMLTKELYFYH

For `C[C@]12CC[C@@H]3c4ccc(O)cc4CC[C@H]3[C@@H]1CC[C@@H]2O`, the call in assay [1], in [3] and in [4] was inactive. The AC50 in assay [2] was 1.48 µM (active).
`C1COCO1`: the outcome in [5] was inactive.
For `CC1=CC(C)C(C=O)C(C)C1` (stereo unspecified) (tested in a mixture with another compound), the compound was called inactive in [6].
In the case of `CC/C(=C(\c1ccccc1)c1ccc(OCCN(C)C)cc1)c1ccccc1`, the AC50 in [7] is 33.4 µM (active); in [12], 22.9 µM (active); in assay [14], 11.1 µM (active). Further, the call in assay [7], in assay [6], in [3], in [8], in [9] and in assay [10] was inactive. Moreover, the compound was called inactive in assay [11], in [5] and in [13].
As to `Cc1cc(N)n(-c2ccccc2)n1`, the call in [5] was inactive.
For `O=C(c1ccc(OCCN2CCCCC2)cc1)c1c(-c2ccc(O)cc2)sc2cc(O)ccc12`, the outcome in assay [7], in assay [15], in assay [9], in assay [17] and in assay [5] was inactive. Moreover, the AC50 in [6] is 15.3 µM (active); in assay [11] it was 12.6 µM (active); in assay [16], 21 µM (active); in [12], 35.6 µM (active); in assay [14], 25 µM (active).
Regarding `N#CCCNCCC#N`, the AC50 in [5] is 21.8 µM (active).
Take `CCOC(=O)C(=O)OCC`: the call in assay [5] was inactive.
Regarding `O=[N+]([O-])c1cc(N(CCO)CCO)ccc1NCCO`, the AC50 in assay [18] was 8.66 µM (active).
Consider `Cc1ccc(C(C)(C)O)cc1`, for which the AC50 in [5] is 44.3 µM (active).
As to `CCC(CC)CO`, in [5], the outcome was inactive.
On to `C#C[C@]1(O)CC[C@H]2[C@@H]3CCc4cc(O)ccc4[C@H]3CC[C@@]21C`, for which the AC50 is 2.51 µM (active) and 3.73 µM (active) and 1.4 µM (active) in assay [1]; 1.2 µM (active) and 2.59 µM (active) and 1.12 µM (active) in assay [2]. Moreover, the result in assay [7] was inactive.
Regarding `CCCCCCCC1CCCC1=O` (stereo unspecified), the compound was classed as inactive in assay [5].
`CCCCCCCCOC(C)=O`: the AC50 in assay [11] is 25 µM (active).
Take `CC(=O)CCC=C(C)CCC=C(C)C`: the compound was classed as inactive in assay [6].
On to `CC/C=C\C#N`, for which, in [11], the AC50 is 40.4 µM (active). The result in [17] was inactive.
Take `CC1(C)CC(=O)CC(C)(C)N1`: in [5], the result was inactive.
As to `C=C(C)C(N)=O`, the call in [7] and in assay [19] was inactive.
Turning to `CC(CO)(CO)[N+](=O)[O-]`, in assay [5], the outcome was inactive.
`NC(=O)c1c(Cl)cccc1Cl`: the result in assay [5] was inactive.
As for `CCCCOCCOCCO`, the compound was called inactive in assay [20].
In the case of `CCOC(=O)C=Cc1ccccc1`, the call in assay [5] was inactive.
On to `N#CCCCC(C#N)CCC#N` (stereo unspecified), for which, in assay [5], the call was inactive.
Regarding `c1ccc(Sc2ccccc2)cc1`, the result in assay [5] was inactive.
On to `NC(=O)NC(N)=O`, for which the AC50 in assay [11] is 25 µM (active). In addition, in assay [5], the outcome was inactive.
On to `Nc1ccc(N)c([N+](=O)[O-])c1`, for which the AC50 in assay [18] is 8.68 µM (active) and 13.7 µM (active). Further, the call in assay [5] was inactive.
Take `CC(=O)C1C(=O)C=C(C)OC1=O` (stereo unspecified): in assay [5], the AC50 was 39.1 µM (active).
Regarding `CC(C)OB(OC(C)C)OC(C)C`, the compound was called inactive in [5].
Turning to `C=C(C)C(=O)OCCC[Si](OC)(OC)OC`, the AC50 in [5] is 25 µM (active).
Consider `O=C1OC2(c3ccc(O)cc3Oc3cc(O)ccc32)c2ccccc21`, for which the values for the AC50 in [6] and in [11] were 7.41 µM (active) and 23.6 µM (active), respectively. Also, the outcome in [17] was inactive.
